# Measured values: the supplement of paper PMC6555819
# Legend:
# Assay in all cases: PBM binding z-score (relative to random genomic background probes); higher = stronger binding; sequences stand for … in GC…GCGATTGACAGCGTAGAATGAAGG
# [1] = tested on: PPARg:RXRa DBDmut IVT, anti-RXR (DBD mutation: RXRa K156A/R161A, NR concentration 270 nM, RXRa partner concentration 90 nM)
# Method in brief: (§1)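 Binding z-scores take random background probes as their reference. They come from custom Agilent 4×180K protein-binding microarrays incubated 1 h with ligand-free nuclear receptor dimers, with antibodies against each partner (one per run) detecting binding. Scanned fluorescence was regression-normalized.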
# [2] = tested on: PPARg:RXRa IVT, anti-PPARg (NR concentration 270 nM, RXRa partner concentration 90 nM)
# Method in brief: as §1
# [3] = tested on: PPARg DBDmut:RXRa IVT, anti-PPARg (DBD mutation: PPARg1 K132A/R137A, NR concentration 270 nM, RXRa partner concentration 90 nM)
# Method in brief: as §1
# [4] = tested on: PPARg DBDmut IVT, anti-PPARg (DBD mutation: PPARg1 K132A/R137A, NR concentration 270 nM)
# Method in brief: as §1
# [5] = tested on: PPARg homodimer (NR concentration 180 nM)
# Method in brief: as §1
# [6] = tested on: PXR:RXRa (NR concentration 270 nM, RXRa partner concentration 90 nM)
# Method in brief: as §1
# [7] = tested on: PXR homodimer (NR concentration 270 nM)
# Method in brief: as §1
# [8] = tested on: RARa:RXR (NR concentration 270 nM, RXRa partner concentration 90 nM)
# Method in brief: as §1
# [9] = tested on: RARa homodimer (NR concentration 270 nM)
# Method in brief: as §1
# [10] = tested on: RARb:RXRa (NR concentration 270 nM, RXRa partner concentration 90 nM)
# Method in brief: as §1
# [11] = tested on: RARb homodimer (NR concentration 270 nM)
# Method in brief: as §1
# [12] = tested on: RARg:RXRa (NR concentration 270 nM, RXRa partner concentration 90 nM)
# Method in brief: as §1
# [13] = tested on: RARg homodimer (NR concentration 270 nM)
# Method in brief: as §1
# [14] = tested on: RXRa DBDmut IVT, anti-RXR (DBD mutation: RXRa K156A/R161A, NR concentration 90 nM)
# Method in brief: as §1
# [15] = tested on: RXRa homodimer (NR concentration 180 nM)
# Method in brief: as §1
# [16] = tested on: THRa:RXRa (NR concentration 90 nM, RXRa partner concentration 90 nM)
# Method in brief: as §1
# [17] = tested on: THRa homodimer (NR concentration 90 nM)
# Method in brief: as §1
# [18] = tested on: VDR homodimer (NR concentration 270 nM)
# Method in brief: as §1
Sequence,PBM binding z-score [1],PBM binding z-score [2],PBM binding z-score [3],PBM binding z-score [4],PBM binding z-score [5],PBM binding z-score [6],PBM binding z-score [7],PBM binding z-score [8],PBM binding z-score [9],PBM binding z-score [10],PBM binding z-score [11],PBM binding z-score [12],PBM binding z-score [13],PBM binding z-score [14],PBM binding z-score [15],PBM binding z-score [16],PBM binding z-score [17],PBM binding z-score [18]
CCTATTAGTTGACAATAAGGGCAACCGAAGCTCG,0.466,0.343,0.307,0.312,0.811,0.771,0.868,1.07,1.45,1.21,1.52,1.04,0.963,0.782,0.644,1.8,0.906,0.927
CAGCCTAGGTCAGTGCCAGTATAGGAGGAACGTT,1.7,1.05,-1.18,-1.02,0.587,-0.0213,-0.197,0.516,-0.0242,3.17,2.5,2.55,3.53,0.655,0.856,1.44,0.501,-0.0639
CGTCCAAGGTCAGCAGGTCAGTGACAGCGACGTG,3.56,3.56,-0.271,-0.196,4.58,3.79,0.701,5.22,2.42,5.27,5.12,6.43,7.03,2.63,5.26,3.87,2.43,2.08
TCTATTAATTGATTAGGGCAACCGAAACAGCGGA,1.84,1.09,0.728,1.07,2.22,0.386,1.53,0.419,2.52,0.75,0.555,0.404,0.432,0.717,0.315,0.691,0.741,1.36
CGTCCAAGGGCAGAGAGGTCAGTGAATGCCGAGT,0.812,1.16,-1.66,-1.28,1.16,3.43,6.33,2.56,-0.0232,3.92,4.03,3.5,4.06,1.49,2.27,2.68,0.704,3.19
CCTTACGGGTCAATGTTATAGCACGGGTGGTACG,1.71,2.59,0.14,0.289,1.3,2.45,-0.0609,3.35,0.558,3.57,2.54,4.03,3.85,0.842,4.04,1.85,-0.227,0.834
CCTGGTTGGTCAGGAGGTCACACACCGGATATGA,-0.199,2.62,-0.128,-0.135,2.95,3.98,0.67,4.45,1.25,3.44,4.02,4.98,4.31,0.0446,4.57,3.37,2.1,2.44
GCTCGGAGGACAAGGTCAGAACTTTGTCCGTAGA,-0.664,0.754,-0.824,-0.981,0.718,1.87,-0.398,2,-0.812,3.2,2.83,3.15,3.26,0.38,2.6,2.67,0.989,0.595
ATCTCTAGGTAACAAATTCAGTGAAAGAGAGGAC,2.5,2.57,1.67,1.65,0.744,0.225,0.486,0.657,1.4,0.701,0.688,0.707,0.762,-0.0663,0.508,1.02,0.762,0.435
CTCGAAAGGTCGGGCTCAGGTGAGTATACCAAAC,0.601,1.13,0.0395,-0.176,1.13,1.64,-0.297,2.71,0.232,3.36,2.49,4.07,3.19,0.869,3,3.46,1.06,0.356
CCTATTAGTTGACCATAAGGGCAACCGAAGCTCG,0.774,0.558,0.33,0.387,1.7,1,0.754,1.37,1.39,1.7,2.05,1.31,0.855,0.655,1.02,2.02,1.34,1.07
CCTCCTGGGCCATTCAGAGGTCATTGATCATATG,0.035,1.4,-0.946,-1.05,2.13,4.87,2.7,4.93,0.138,3.04,4.15,4.79,3.13,0.494,4,3.3,1.39,3.92
CCTATCAGTTGACCATAAGGGCAACCGAAGCTCG,-0.0435,0.067,-0.241,0.0861,1.5,0.754,0.186,1.14,0.698,1.6,1.93,1.48,1.03,0.139,0.916,1.98,1.26,0.554
GCTAGTTGCTCAGTAAAAGGTCACACACCGGTCG,0.44,1.7,-0.262,0.0665,2.95,4.84,0.686,5.72,1.56,4.1,5.11,4.7,4.02,0.441,5.17,3.61,1.73,1.14
TCATATACGTAATACAGGTGAAAGTCGGCATCTA,2.77,1.63,0.572,1.29,1.17,0.689,0.477,0.982,1,0.727,0.8,0.758,0.567,1.76,1.3,0.75,0.27,0.145
CCTCGGAGGACAGAAGGTCAGGGCTGTCCGCTTT,-0.131,0.148,-1.5,-1.83,1.43,1.65,-0.651,2.13,0.0268,3.47,3.88,3.67,3.54,-0.126,2.22,2.35,0.202,0.107
